According to the supplement of paper PMC4840960:

What was measured:
[1] = tested on: E18 rat cortical neuron-glia co-culture; experiment: fiber score / MBP score (myelination specific beyond OL differentiation) (ratio); higher = more myelination-specific MBP alignment; details: treatment time: 8 days (DIV5-DIV13)
Method in brief: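 The measure is the ratio of fiber score to MBP score, where fiber score is continuous MBP fiber length per Olig2+ nucleus and MBP score is thresholded MBP area × intensity per Olig2+ nucleus. Primary E18 rat cortical co-cultures received library compounds at 1 or 5 µM in myelination medium from DIV5 to DIV13, then were fixed in 4 % paraformaldehyde and stained for MBP, Olig2 and DAPI before analysis of four 10X fields per well in duplicate wells.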

[2] = tested on: E18 rat cortical neuron-glia co-culture; experiment: myelination (MBP fiber length per Olig2+ nucleus), % of 1 µM DAPT response (DMSO = 0) (% of DAPT); higher = more myelination, active = 50 or more; details: treatment time: 8 days (DIV5-DIV13)
Method in brief: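 The myelination value was the continuous straight MBP fiber length per Olig2+ nucleus, scaled between 0.1 % DMSO (0) and a 1 µM positive control (100). It was measured in primary E18 rat cortical co-cultures treated with library compounds at 1 or 5 µM in myelination medium from DIV5 through DIV13. Cells were fixed in 4 % paraformaldehyde and stained for MBP, Olig2 and DAPI, and four 10X fields per well were imaged in duplicate wells.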

| Compound | fiber score / MBP score ([1]; 1 µM) | fiber score / MBP score ([1]; 5 µM) | myelination ([2]; 1 µM) | myelination ([2]; 5 µM) |
| --- | --- | --- | --- | --- |
| CN(Cc1cnc2nc(N)nc(N)c2n1)c1ccc(C(=O)N[C@@H](CCC(=O)O)C(=O)O)cc1 [Methotrexate] | 1.06 | 1.53 | -20.4 (inactive) | 195 (active) |
| C[C@H]1COc2c(C3(N)CC3)c(F)cc3c(=O)c(C(=O)O)cn1c23 [Pazufloxacin] | 0.814 | 1.19 | -22.4 (inactive) | 17.6 (inactive) |
| CC(C)NCC(O)c1ccc(NS(C)(=O)=O)cc1 (centres undefined) [Sotalol] | 0.726 | 0.499 | -33.5 (inactive) | -60.5 (inactive) |
| COc1cc(CNC(=O)CCCC/C=C\C(C)C)ccc1O [Zucapsaicin] | 0.875 | 1.51 | -19.7 (inactive) | 98.2 (active) |
| O=[N+]([O-])c1cccc2cn[nH]c12 [7-Nitroindazole] | 0.691 | 0.753 | -9.77 (inactive) | -5.65 (inactive) |
| CCCCNC(=O)NS(=O)(=O)c1ccc(C)cc1 [Tolbutamide] | 0.923 | 0.898 | -1.85 (inactive) | -4.03 (inactive) |
| CCCCN1CCCC1CNC(=O)c1cc(C#N)c2ccccc2c1OC (centres undefined) [Nafadotride] | 0.516 | 0.414 | -15 (inactive) | -20.4 (inactive) |
| N=C(N)NC(=O)c1nc(Cl)c(N)nc1N [Amiloride] | 0.887 | 0.827 | -12.4 (inactive) | 16.9 (inactive) |
| Cc1ncc([N+](=O)[O-])n1CC(O)CCl (centres undefined) [Ornidazole] | 0.58 | 0.686 | -14.7 (inactive) | -1.4 (inactive) |
| CC[C@@H]1C(=O)OC[C@@H]1Cc1cncn1C [Pilocarpine] | 0.814 | 0.782 | -24.8 (inactive) | -11.2 (inactive) |
| O=C1c2cccc3c2[C@H](CCC3)CN1[C@@H]1CN2CCC1CC2 [Palonosetron] | 0.728 | 0.587 | -11.1 (inactive) | -11.5 (inactive) |
| NC(=O)N1c2ccccc2CC(=O)c2ccccc21 [Oxcarbazepine] | 1.02 | 1.17 | 3.46 (inactive) | 196 |
| C#C[C@]1(O)CC[C@H]2[C@@H]3CCc4cc(O)ccc4[C@H]3CC[C@@]21C [Ethinyl Estradiol] | 0.608 | 0.958 | -18.3 (inactive) | 159 |
| Nc1ccn([C@H]2CC[C@@H](CO)O2)c(=O)n1 [Zalcitabine] | 0.888 | 0.902 | 3.9 (inactive) | -7.3 (inactive) |
| O=C(c1ccccc1)c1ccc2n1CCC2C(=O)O (centres undefined) [Ketorolac] | 0.853 | 1.12 | -4.81 (inactive) | 2.63 (inactive) |
| CN1CC(=O)N2[C@H](c3ccc4c(c3)OCO4)c3[nH]c4ccccc4c3C[C@@H]2C1=O [Tadalafil] | 0.799 | 0.74 | -45.7 (inactive) | -34.9 (inactive) |
| CNS(=O)(=O)Cc1ccc2[nH]cc(CCN(C)C)c2c1 [Sumatriptan] | 0.873 | 0.861 | -5.51 (inactive) | -5.9 (inactive) |
| CCCCN1CCCCC1C(=O)Nc1c(C)cccc1C (centres undefined) [Bupivacaine] | 0.752 | 0.575 | -11.2 (inactive) | -16.6 (inactive) |
| CC(N)C12CC3CC(CC(C3)C1)C2 (centres undefined) [Rimantadine] | 0.962 | 0.737 | 28.7 (inactive) | 62.2 |
| CC[N+](C)(C)c1cccc(O)c1 [Edrophonium] | 0.813 | 0.982 | -6.47 (inactive) | 0.577 (inactive) |
| CN(C)[C@@H]1C(O)=C(C(N)=O)C(=O)[C@@]2(O)C(O)=C3C(=O)c4c(O)ccc(Cl)c4[C@@H](O)[C@H]3C[C@@H]12 [Demeclocycline] | 0.946 | 0.666 | -3.29 (inactive) | -12.1 (inactive) |
